Test results from PubChem BioAssay (Tox21).
“And” between values parts separate entries of the source, which are not always exact repeats. Equal entries are not always repeated. Results filed as inconclusive are left out. Some structures have more than one record in an assay (separate samples or runs), and their calls can disagree. The source made the active and inactive calls. Unless noted, calls come from the whole dose curve; as a rule, active = well fitted curve in the direction sought with a large enough effect in the repeat runs; inconclusive = weak or mixed curves; inactive = no such curve, though single readings can be large; an effect the other way counts as inactive or inconclusive.

Experiments:
[1] = qHTS assay to identify small molecule agonists of the androgen receptor (AR) signaling pathway in the presence of an antagonist - cell viability counter screen (AID 1259379); note: nearly all actives have a fitted effect of over 25% in size; note: potency is the fitted concentration of half-maximal effect
How it was run: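 Cytotoxicity is assessed by CellTiter-Fluor in MDA-kb2 cells carrying an MMTV-driven luciferase reporter. Cells receive 3.0uM nilutamide plus compounds at 15 concentrations and incubate 16 hr at 37C without CO2 before fluorescence reading.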

[2] = qHTS assay to identify small molecule agonists of the estrogen receptor beta (ER-beta) signaling pathway - cell viability counter screen (AID 1259380); note: nearly all actives have a fitted effect of over 30% in size; note: potency is the fitted concentration of half-maximal effect
How it was run: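 Cytotoxicity is measured in parallel with the reporter screen: after 16 hr compound exposure at 37C and a 2 hr LiveBLAzer step, CellTiter-Glo is added to the same ER-beta-UAS-bla HEK293T wells and luminescence read after 30 min.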

[3] = qHTS assay to identify small molecule antagonists of the estrogen receptor beta (ER-beta) signaling pathway - cell viability counter screen (AID 1259382); note: nearly all actives have a fitted effect of over 55% in size; note: potency is the fitted concentration of half-maximal effect
How it was run: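 Cytotoxicity counter screen multiplexed with the beta-lactamase antagonist assay: GripTite HEK293T ER-beta-bla cells were treated 16 hr with test chemicals in the presence of 1nM 17-beta-estradiol, and viability was measured by CellTiter-Glo.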

[4] = target: Estrogen receptor (Homo sapiens) (UniProt P03372); test: qHTS assay to identify small molecule agonists of the estrogen receptor alpha (ER-alpha) signaling pathway in the presence of an antagonist (AID 1259383; calls by dose curve; note: top concentration of the series differs between compounds; nearly all actives have a fitted effect of over 15% in size)
How it was run: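 Agonist-mode confirmation in the presence of the ER antagonist ICI-182,780 at 10.0nM final. Breast-derived VM7Luc4E2 reporter cells were exposed to compounds for 22hr, and ERE-driven luciferase was quantified by luminescence.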

[5] = qHTS assay to identify small molecule agonists or antagonists of the thyroid stimulating hormone receptor (TSHR) signaling pathway - wild type cell line counter screen (AID 1259384; calls by dose curve)
How it was run: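 Wild-type Hek293 cells, 800/well, 18 h at 37C, then compound with Ro20-1724 for 30 min RT. cAMP by HTRF (cAMP-d2/anti-cAMP cryptate), 1 h RT, fluorescence read. 15 concentrations, triplicates.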

[6] = target: Thyrotropin receptor (Homo sapiens) (UniProt P16473); test: qHTS assay to identify small molecule antagonists of the thyroid stimulating hormone receptor (TSHR) signaling pathway (AID 1259385; calls by dose curve; note: nearly all actives have a fitted effect of over 20% in size; note: potency is the fitted concentration of half-maximal effect)
How it was run: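 TSHR-HEK293 cells (800/well) plated 18 h, then compounds with Ro20-1724 and TSH at 1.5 ng/mL final, 30 min at room temperature. cAMP quantified by HTRF (cAMP-d2/anti-cAMP-cryptate, 1 h); 15 concentrations in triplicate.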

[7] = qHTS assay to identify small molecule agonists of the estrogen receptor alpha (ER-alpha) signaling pathway in the presence of an antagonist - cell viability counter screen (AID 1259386);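 note: cells exposed to compounds for 22 h at 37 °C before the viability read; nearly all actives have a fitted effect of over 30% in size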; note: potency is the fitted concentration of half-maximal effect
How it was run: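 Cytotoxicity was measured in parallel with the ERE-luciferase agonist screen, in the same wells. The cells were VM7Luc4E2, which endogenously express ER-alpha, and treatment was with compounds plus 10.0nM ICI-182,780 for 22hr.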

[8] = target: Progesterone receptor (Homo sapiens) (UniProt P06401); test: qHTS assay to identify small molecule antagonists of the progesterone receptor (PR) signaling pathway (AID 1346795; active = well fitted inhibition curve with a large enough effect in the signal ratio in the repeat runs, not every such curve was filed as active; the % refers to the signal ratio; note: potency is the fitted concentration of half-maximal effect)
How it was run: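 Inhibition of R5020-induced (1 nM final) beta-lactamase reporter signal in PR-UAS-bla HEK293T cells was scored by FRET fluorescence after overnight (16 hr) compound treatment.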

[9] = qHTS assay to identify small molecule antagonists of the progesterone receptor (PR) signaling pathway - cell viability counter screen (AID 1346798); note: nearly all actives have a fitted effect of over 50% in size; note: potency is the fitted concentration of half-maximal effect
How it was run: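 ATP content as viability readout: CellTiter-Glo luminescence, 30 min room temperature, in PR-UAS-bla HEK293T cells after 16 hr compound/R5020 treatment at 37C and 5% CO2.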

[10] = qHTS assay to identify small molecule agonists of the TGF-beta/Smad signaling pathway - cell viability counter screen (AID 1346829); note: nearly all actives have a fitted effect of over 45% in size; note: potency is the fitted concentration of half-maximal effect
How it was run: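 CellTiter-Glo luminescence readout; SBE-bla HEK 293T cells, overnight plating, compound 5 hr at 37 C/5% CO2, then bla substrate 2 hr RT, then CellTiter-Glo 30 min RT.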

[11] = qHTS assay to identify small molecule agonists of the TGF-beta/Smad signaling pathway (AID 1346859; active = well fitted activation curve with a large enough effect in the signal ratio in the repeat runs, not every such curve was filed as active; the % refers to the signal ratio; note: series mostly up to about 77 µM)
How it was run: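 Stable Smad binding element-beta-lactamase HEK 293T cells; 5 hr compound exposure at 37 C under 5% CO2; 2 hr room-temperature substrate step; fluorescence excited at 405 nm, collected at 460 nm and 530 nm.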

[12] = Human pregnane X receptor (PXR) small molecule agonists, qHTS cell viability counter screen (AID 1346977); note: nearly all actives have a fitted effect of over 50% in size; note: potency is the fitted concentration of half-maximal effect
How it was run: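 Readout is CellTiter-Fluor fluorescence from PXR-Luc HepG2 cells. Plated cells rested 5hr, then were treated with compounds for 24hr at 37C and 5% CO2, with reagent present during the last hour.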

[13] = target: Androgen receptor (Homo sapiens) (UniProt P10275); test: qHTS assay to identify small molecule agonists of the androgen receptor (AR) signaling pathway in the presence of an antagonist (AID 1259381; calls by dose curve; note: nearly all actives have a fitted effect of over 15% in size; note: potency is the fitted concentration of half-maximal effect)
How it was run: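 Agonist-mode confirmation screen: human MDA-kb2 cells stably expressing luciferase under an MMTV promoter bearing AR and GR response elements, co-treated with 3.0uM nilutamide (final). Luminescence measured after 16hr compound incubation.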

[14] = target: Progesterone receptor (Homo sapiens) (UniProt P06401); test: qHTS assay to identify small molecule agonists of the progesterone receptor (PR) signaling pathway (AID 1346784; calls by dose curve; note: nearly all actives have a fitted effect of over 30% in size)
How it was run: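 Using charcoal-stripped serum (2%) to limit endogenous steroids, PR-UAS-bla HEK 293T cells received compounds for 16 hr at 37C after 6 hr plating; beta-lactamase FRET fluorescence was recorded following 2 hr substrate loading at room temperature.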

[15] = qHTS assay to identify small molecule agonists of the progesterone receptor (PR) signaling pathway - cell viability counter screen (AID 1346799; calls by dose curve; note: nearly all actives have a fitted effect of over 45% in size; note: potency is the fitted concentration of half-maximal effect)
How it was run: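 Cytotoxicity in PR-bla HEK293T cells: 16 h compound, 37C; CellTiter-Glo added post-FRET read; luminescence after 30 min RT.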

[16] = target: Thyrotropin-releasing hormone receptor (Homo sapiens) (UniProt P34981); test: qHTS assay to identify small molecule antagonists of the thyrotropin-releasing hormone receptor (TRHR) signaling pathway (AID 1346877; active = well fitted inhibition curve with a large enough effect in the repeat runs, not every such curve was filed as active; note: series mostly up to about 51 µM)
How it was run: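 Antagonism is measured as suppression of the calcium response to 1 nM TRH in TRHR-HEK293 cells that have been dye-loaded for 2 h at 37 °C after overnight plating. Each compound is tested at 15 concentrations in triplicate.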

[17] = target: Thyrotropin-releasing hormone receptor (Homo sapiens) (UniProt P34981); test: qHTS assay to identify small molecule agonists of the thyrotropin-releasing hormone receptor (TRHR) signaling pathway (AID 1346891; calls by dose curve;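 note: HEK293 cells expressing TRHR with calcium dye readout; series mostly up to about 58 µM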)
How it was run: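 In 1536-format, 1500 TRHR-Hek293 cells per well grew 18 h, took up calcium dye for 2 h at 37 °C, received compound, and were read kinetically; 15-point titrations, triplicates.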

[18] = Caspase-3/7 induction in HepG2 cells by small molecules, qHTS assay (AID 1346978); note: nearly all actives have a fitted effect of over 15% in size; note: potency is the fitted concentration of half-maximal effect
How it was run: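 Wild-type HepG2 cells, 2,000/well, settled 5 hr at 37 C and 5% CO2, then compound-treated for 17 hr; caspase-3/7 activity read by luminescent Caspase-Glo 3/7 after 30 min at room temperature.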

[19] = qHTS assay to identify small molecule antagonists of the TGF-beta/Smad signaling pathway - cell viability counter screen (AID 1346824); note: nearly all actives have a fitted effect of over 50% in size; note: potency is the fitted concentration of half-maximal effect
How it was run: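 SBE-bla HEK 293T cells, incubated overnight, then compound plus 0.25 ng/mL TGF-beta1 (stock added) for 5 hr at 37 C. Viability was read in the same wells by CellTiter-Glo luminescence after 30 min at room temperature.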

Measured: Potency

Thyrotropin receptor (Homo sapiens), sequence (P16473 whole entry, looked up): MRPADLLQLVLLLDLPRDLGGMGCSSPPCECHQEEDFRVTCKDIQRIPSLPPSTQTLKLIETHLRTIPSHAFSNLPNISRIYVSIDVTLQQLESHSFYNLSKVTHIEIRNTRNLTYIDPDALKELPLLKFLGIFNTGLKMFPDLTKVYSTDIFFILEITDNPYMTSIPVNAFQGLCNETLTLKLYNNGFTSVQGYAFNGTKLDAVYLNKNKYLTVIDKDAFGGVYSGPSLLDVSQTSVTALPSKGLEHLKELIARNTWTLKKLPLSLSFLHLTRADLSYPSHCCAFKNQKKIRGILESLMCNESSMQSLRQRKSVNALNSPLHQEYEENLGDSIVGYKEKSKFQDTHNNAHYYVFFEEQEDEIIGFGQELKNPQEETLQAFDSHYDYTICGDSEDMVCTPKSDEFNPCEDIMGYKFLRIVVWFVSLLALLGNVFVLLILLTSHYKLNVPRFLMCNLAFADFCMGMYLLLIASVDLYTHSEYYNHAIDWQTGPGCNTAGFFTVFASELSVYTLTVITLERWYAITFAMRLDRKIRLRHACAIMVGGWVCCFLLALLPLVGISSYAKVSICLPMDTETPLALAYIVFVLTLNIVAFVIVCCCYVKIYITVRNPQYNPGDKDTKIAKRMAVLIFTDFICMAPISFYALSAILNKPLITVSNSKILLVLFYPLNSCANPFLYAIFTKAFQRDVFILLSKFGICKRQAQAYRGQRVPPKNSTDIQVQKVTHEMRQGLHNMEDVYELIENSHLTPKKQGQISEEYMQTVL
Androgen receptor (Homo sapiens), sequence (P10275 whole entry, looked up): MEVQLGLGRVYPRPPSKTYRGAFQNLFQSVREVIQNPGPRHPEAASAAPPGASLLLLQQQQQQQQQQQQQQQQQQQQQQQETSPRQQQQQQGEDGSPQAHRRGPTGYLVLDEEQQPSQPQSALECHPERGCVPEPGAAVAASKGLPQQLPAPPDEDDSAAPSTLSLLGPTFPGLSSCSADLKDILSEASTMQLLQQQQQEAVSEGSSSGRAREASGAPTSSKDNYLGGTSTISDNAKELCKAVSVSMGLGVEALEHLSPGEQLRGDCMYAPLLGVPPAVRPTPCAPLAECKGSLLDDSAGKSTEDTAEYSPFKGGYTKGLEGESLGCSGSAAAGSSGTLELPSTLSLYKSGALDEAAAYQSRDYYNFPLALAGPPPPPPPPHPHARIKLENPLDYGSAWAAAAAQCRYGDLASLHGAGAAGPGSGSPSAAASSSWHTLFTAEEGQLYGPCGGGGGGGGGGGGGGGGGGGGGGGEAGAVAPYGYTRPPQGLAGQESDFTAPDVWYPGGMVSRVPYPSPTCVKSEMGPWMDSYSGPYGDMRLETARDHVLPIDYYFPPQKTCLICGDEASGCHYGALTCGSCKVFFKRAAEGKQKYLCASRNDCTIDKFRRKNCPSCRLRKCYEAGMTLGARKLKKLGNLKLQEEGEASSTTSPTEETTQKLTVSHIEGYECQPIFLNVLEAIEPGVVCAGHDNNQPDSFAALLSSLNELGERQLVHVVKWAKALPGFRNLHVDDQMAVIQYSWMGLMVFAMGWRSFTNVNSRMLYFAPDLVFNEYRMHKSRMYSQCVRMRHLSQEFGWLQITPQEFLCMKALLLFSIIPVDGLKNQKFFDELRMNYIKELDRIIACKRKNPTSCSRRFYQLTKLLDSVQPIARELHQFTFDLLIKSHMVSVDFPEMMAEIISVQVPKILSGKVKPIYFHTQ
Estrogen receptor (Homo sapiens), sequence (P03372 whole entry, looked up): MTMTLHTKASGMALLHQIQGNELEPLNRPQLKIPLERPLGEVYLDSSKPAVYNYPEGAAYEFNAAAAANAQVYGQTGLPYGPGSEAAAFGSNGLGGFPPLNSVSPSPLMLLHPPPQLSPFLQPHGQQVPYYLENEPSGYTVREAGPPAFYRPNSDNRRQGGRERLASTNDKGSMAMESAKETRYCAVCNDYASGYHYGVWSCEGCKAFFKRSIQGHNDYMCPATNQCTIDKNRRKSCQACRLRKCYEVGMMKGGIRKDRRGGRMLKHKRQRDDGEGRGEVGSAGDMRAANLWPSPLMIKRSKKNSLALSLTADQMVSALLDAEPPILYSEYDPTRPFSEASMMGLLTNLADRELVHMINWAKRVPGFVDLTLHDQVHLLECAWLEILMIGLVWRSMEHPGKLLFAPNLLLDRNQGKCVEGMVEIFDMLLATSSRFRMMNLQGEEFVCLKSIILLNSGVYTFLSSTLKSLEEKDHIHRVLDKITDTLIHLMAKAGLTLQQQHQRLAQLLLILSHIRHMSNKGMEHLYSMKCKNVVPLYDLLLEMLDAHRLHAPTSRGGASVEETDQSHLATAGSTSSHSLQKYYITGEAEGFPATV
Progesterone receptor (Homo sapiens), sequence (P06401 whole entry, looked up): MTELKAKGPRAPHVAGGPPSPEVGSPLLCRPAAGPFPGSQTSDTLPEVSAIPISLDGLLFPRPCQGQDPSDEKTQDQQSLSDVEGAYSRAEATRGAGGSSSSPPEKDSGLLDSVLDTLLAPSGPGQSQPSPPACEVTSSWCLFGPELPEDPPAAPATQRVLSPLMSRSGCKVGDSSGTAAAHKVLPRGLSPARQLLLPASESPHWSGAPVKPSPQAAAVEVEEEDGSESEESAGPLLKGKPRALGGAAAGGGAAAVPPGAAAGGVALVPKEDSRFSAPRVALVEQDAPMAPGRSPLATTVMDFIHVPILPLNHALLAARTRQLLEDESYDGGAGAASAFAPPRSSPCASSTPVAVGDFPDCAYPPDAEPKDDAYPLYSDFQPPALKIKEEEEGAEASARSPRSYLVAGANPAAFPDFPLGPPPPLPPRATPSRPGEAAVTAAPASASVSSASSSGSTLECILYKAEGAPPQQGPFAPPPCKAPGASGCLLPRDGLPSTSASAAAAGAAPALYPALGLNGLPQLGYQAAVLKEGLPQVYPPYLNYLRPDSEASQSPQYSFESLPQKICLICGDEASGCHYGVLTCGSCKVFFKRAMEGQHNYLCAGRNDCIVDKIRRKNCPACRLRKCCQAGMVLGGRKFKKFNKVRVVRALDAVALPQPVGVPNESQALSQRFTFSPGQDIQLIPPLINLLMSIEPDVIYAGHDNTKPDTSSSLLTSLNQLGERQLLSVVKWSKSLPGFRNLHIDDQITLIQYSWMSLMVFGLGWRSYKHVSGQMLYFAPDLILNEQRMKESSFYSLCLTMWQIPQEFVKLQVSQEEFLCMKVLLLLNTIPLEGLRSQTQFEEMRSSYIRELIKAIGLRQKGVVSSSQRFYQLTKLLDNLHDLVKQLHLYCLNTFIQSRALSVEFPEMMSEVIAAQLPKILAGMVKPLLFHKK
Thyrotropin-releasing hormone receptor (Homo sapiens), sequence (P34981 whole entry, looked up): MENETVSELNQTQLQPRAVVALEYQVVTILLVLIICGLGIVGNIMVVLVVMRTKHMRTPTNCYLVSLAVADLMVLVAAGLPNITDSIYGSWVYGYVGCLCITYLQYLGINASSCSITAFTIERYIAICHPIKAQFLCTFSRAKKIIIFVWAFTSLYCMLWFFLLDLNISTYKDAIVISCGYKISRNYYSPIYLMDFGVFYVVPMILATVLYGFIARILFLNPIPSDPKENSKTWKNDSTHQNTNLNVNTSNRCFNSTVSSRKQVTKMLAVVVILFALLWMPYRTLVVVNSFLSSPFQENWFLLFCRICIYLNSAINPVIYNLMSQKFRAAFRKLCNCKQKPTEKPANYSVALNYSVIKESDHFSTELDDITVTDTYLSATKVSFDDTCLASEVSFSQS

O=c1[nH]c2ccccc2n1C1CCN(CCCC(c2ccc(F)cc2)c2ccc(F)cc2)CC1
inactive: [4] | [5] | [6] | [11]
49 µM (active) and inactive: [10]
active: [1] 24.3 µM | [2] 27.3 µM and 21.1 µM | [3] 30.6 µM and 29.8 µM | [7] 54.5 µM | [8] 26.6 µM | [9] 30.6 µM | [12] 21.7 µM and 26.6 µM

C[C@@H]1O[C@@H](O[C@@H]2C=C3CC[C@@H]4[C@H](CC[C@]5(C)[C@@H](c6ccc(=O)oc6)CC[C@]45O)[C@@]3(C)CC2)[C@H](O)[C@H](O)[C@H]1O
inactive: [1] | [5] | [7] | [14] | [16] | [17] | [18]
active: [2] 9.4 nM | [13] 0.0298 µM | [3] 9.4 nM | [6] 0.298 µM | [9] 0.0133 µM | [15] 0.0168 µM

Clc1ccc(-c2ccccc2)cc1
inactive: [1] | [2] | [3] | [4] | [5] | [7] | [14] | [8] | [9] | [15] | [19] | [10] | [11] | [16] | [17] | [12] | [18]

CN(CCCC(=O)c1cccnc1)N=O
inactive: [1] | [2] | [13] | [4] | [5] | [6] | [7] | [8] | [9] | [15] | [19] | [10] | [11] | [16] | [17] | [12] | [18]

CC(Cl)CN(C)C (stereo unspecified)
inactive: [1] | [2] | [13] | [4] | [5] | [6] | [7] | [14] | [8] | [15] | [10] | [11] | [16] | [17] | [12] | [18]

Oc1cccc(-c2ccccc2)c1
active: [8] 30.6 µM
inactive: [1] | [2] | [3] | [4] | [5] | [6] | [7] | [14] | [9] | [19] | [10] | [11] | [12] | [18]

C=CC(=O)N(C)C
inactive: [1] | [2] | [3] | [4] | [5] | [7] | [14] | [8] | [9] | [15] | [19] | [10] | [16] | [17] | [12]

CCN(CC)C(=S)[S-].CCN(CC)C(=S)[S-].[Zn+2]
active: [1] 60.6 µM | [2] 2710 nM | [3] 2150 nM | [6] 68 µM | [7] 12.1 µM | [8] 1.08 µM | [9] 1.21 µM | [19] 12.2 µM | [10] 38.6 µM | [12] 1.71 µM | [18] 1.08 µM
inactive: [4] | [5] | [11]

CC(C)OC(=O)C(O)(c1ccc(Cl)cc1)c1ccc(Cl)cc1
inactive: [1] | [2] | [3] | [4] | [5] | [6] | [7] | [19] | [10] | [16] | [17] | [18]

CCOP(=S)(OCC)SCS(=O)(=O)C(C)(C)C
active: [8] 68.6 µM
inactive: [1] | [2] | [13] | [4] | [5] | [7] | [14] | [19] | [10] | [11] | [16] | [17] | [12]

CCOP(=S)(OCC)SCCS(=O)(=O)CC
inactive: [1] | [2] | [3] | [4] | [5] | [6] | [7] | [14] | [9] | [15] | [19] | [10] | [16] | [17] | [12]
active: [8] 48.6 µM

CC(C)CCCCCCCOP(=O)(Oc1ccccc1)Oc1ccccc1
inactive: [1] | [2] | [3] | [4] | [5] | [6] | [7] | [15] | [10] | [11] | [16] | [17] | [12] | [18]
active: [8] 24.5 µM
